# Assay results from PubChem BioAssay (Tox21).
# Records with an inconclusive call do not appear. Values without a mark were called inactive. Calls follow the shape of the dose curve; as a rule, active = well fitted cell-killing curve with a large enough effect in the repeat runs; inconclusive = weak or mixed curves, or effect the other way; inactive = flat fitted curve, though single readings scatter.
# Assay: qHTS assay to identify small molecule agonists of the androgen receptor (AR) signaling pathway in the presence of an antagonist - cell viability counter screen (AID 1259379); also: nearly all actives have a fitted effect of over 25% in size
# Settings: MDA-kb2 viability, CellTiter-Fluor, 16 h; series mostly up to 92.4 µM; activity change, negative = cytotoxicity: at the top concentration
# Description: National Center for Advancing Translational Sciences [NCATS]
# NIH Chemical Genomics Center [NCGC]
# U.S. Environmental Protection Agency [EPA]
# National Institutes of Environmental Health Sciences [NIEHS]
# National Toxicology Program [NTP]
# U.S. Food and Drug Administration [FDA]
# Androgen receptor (AR) is an important member of nuclear receptor family. Its signaling plays a critical role in AR-dependent prostate cancer and other androgen related diseases. Considerable attention has been given in the past decades to develop methods to study and screen for the environmental chemicals that have the potential to interfere with metabolic homeostasis, reproduction, developmental and behavioral functions. Therefore AR binding assay for screening against androgen agonists and antagonists can be used to identify potential endocrine disruptors.
# MDA-kb2 cells (from ATCC, deposited by Wilson et al.) are human breast carcinoma cells that were stably transfected with a luciferase reporter gene under control of the MMTV promoter that contains response elements for both androgen receptor (AR) and glucocorticoid receptor (GR). This particular screening for measuring luciferase reporter gene activity using MDA-kb2 cells against Tox21 10K library compounds is a confirmation study on agonist mode screening in the presence of AR-antagonist compound (Nilutamide) at 3.0uM final concentration. The cytotoxicity of the compounds was tested in parallel by measuring the cell viability using CellTiter-Fluor assay system (Promega, Madison, WI) in the same wells.
# Tox21 Assay Protocol Summary:
# MDA-kb2 cells (cells cultured without CO2) were dispensed at 3,000 cells/well in 4uL of culture medium into white wall/solid-bottom 1536-well plates (Corning Life Sciences, Corning, NY) using a Multidrop Combi (Thermo Fisher Scientific Inc., Waltham, MA) dispenser. The assay plates were incubated at 37C and 0% CO2 for 5hr. One uL of 3.0uM (final concentration) Nilutamide or assay buffer was added using two separate tips of Flying Reagent Dispenser (FRD, Aurora Discovery, San Diego, CA). Then 23nL of compounds dissolved in DMSO at 15 concentrations and positive controls were transferred to the assay plates using a Pintool station (Wako, San Diego, CA). The assay plates were incubated at 37C and 0% CO2 for 16 hr. After 15hr incubation at 37C, 1uL/well CellTiter-Fluor reagent (Promega Corporation) was added to each well of the assay plates using FRD. After 1hr incubation at 37C and 0% CO2, the fluorescence signal was measured using a ViewLux plate reader (PerkinElmer, Shelton, CT).
# % is scaled to controls: 0 for no effect and ±100 for the full control effect.
row,SMILES,"activity change, negative = cytotoxicity"
1,Cc1cc2c(s1)Nc1ccccc1N=C2N1CCN(C)CC1,-10.2% [at 42.5 µM]
2,C[C@]12C(=O)OC(=O)[C@H]1[C@H]1C=C[C@@H]2C1,0.0785%
3,CN1CCN(c2c(F)cc3c(=O)c(C(=O)O)cn4c3c2SCC4)CC1,2.19% [at 42.5 µM]
4,COC(=O)C(C)O (stereo not given),0.334%
5,O=[N+]([O-])c1nccn1CO[C@@H](CO)[C@H](O)CO,-2.73% [at 42.5 µM]
6,CCCCNC(=S)NCCCC,1%
7,Cc1onc(-c2ccccc2)c1C(=O)Cl,3.06% [at 42.5 µM]
8,CC/C=C\CCOC(=O)C(C)C,2.28%
9,COc1cc(N)c(Cl)cc1C(=O)NC1CCN(Cc2ccccc2)CC1,-4.41% [at 42.5 µM]
10,CO[Si](C)(C)OC,-1.14%
11,COc1ccccc1N1CCN(CCCNc2cc(=O)n(C)c(=O)n2C)CC1,-0.303% [at 42.5 µM]
12,CCCCCCn1c(=O)c2c(ncn2C)n(C)c1=O,-1.9% [at 42.5 µM]
13,CC(=O)OC(C)OC(C)=O,1.23%
14,CCC(=O)O[C@]1(C(=O)SCF)[C@H](C)C[C@H]2[C@@H]3C[C@H](F)C4=CC(=O)C=C[C@]4(C)[C@@]3(F)[C@@H](O)C[C@@]21C,2.77% [at 42.5 µM]
15,CCCCNc1cc(C(=O)O)cc(S(N)(=O)=O)c1Oc1ccccc1,2.63% [at 42.5 µM]
16,ClC(Cl)Cl,2.88%
17,NCCCN1CCN(CCCN)CC1,0.451%
18,CCCc1c2oc(C(=O)O)cc(=O)c2cc2c(=O)cc(C(=O)O)n(CC)c12,0.132% [at 42.5 µM]
19,O=C1CCCCCCCCCCC(=O)OCCO1,2.97%
20,CCN(CC)C(=O)N(CC)CC,0%

row,SMILES,"activity change, negative = cytotoxicity"
1,CCOc1ccc2nc(N)sc2c1,-0.749%
2,CCCCCOc1ccc(C2SC(=O)NC2=O)cc1OCC (stereo not given),-5.71% [at 42.5 µM]
3,CCCN(CCC)C(=O)C(CCC(=O)O)NC(=O)c1ccccc1 (stereo not given),0.918% [at 42.5 µM]
4,Cc1ccc([N+](=O)[O-])cc1Cl,-0.61%
5,Cn1cnc2c(F)c(Nc3ccc(Br)cc3Cl)c(C(=O)NOCCO)cc21,-6.2% [at 42.5 µM]
6,C=CCCCCCCCCO,-0.0906%
7,Cc1nnc(SCC2=C(C(=O)O)N3C(=O)[C@@H](NC(=O)Cn4cnnn4)[C@H]3SC2)s1,-0.372% [at 42.5 µM]
8,C[C@@H]1CN(c2c(F)c(F)c3c(=O)c(C(=O)O)cn(C4CC4)c3c2F)C[C@H](C)N1,1.23% [at 19 µM]
9,CC1(C)C(=O)N(Cl)C(=O)N1Br,-0.632%
10,COc1ccccc1OCC(O)COC(N)=O (stereo not given),0.972% [at 42.5 µM]
11,CCOC(=O)c1ccccc1O,-0.277% [at 42.5 µM]
12,COC(=O)c1ccc2cc(C(=O)OC)ccc2c1,2.92% [at 19 µM]
13,O=C(O)c1ccccc1Nc1cc(Cl)ccc1C(=O)O,-0.898% [at 19 µM]
14,Nc1cccc(S(=O)(=O)O)c1,0.165%
15,CC(C)(C)c1cccc(O)c1,2.42%
16,CCC/C=C/CO,-1.06%
17,CCCC1CCC(=O)O1 (stereo not given),0.748%
18,CCN(O)CC,3.29%
19,CCOC(=O)CS,-6.83%
20,CN(CC1(C)CCCO1)S(=O)(=O)c1ccc(Cl)c(S(N)(=O)=O)c1 (stereo not given),0.258% [at 42.5 µM]
